Compounds with a hit are over-represented: about 10% of the library has one in this group of screens.
MCF10A rereplic = A quantitative high throughput screen for small molecules that induce DNA re-replication in MCF 10a normal breast cells; MCF 10A DNA re-replication, Hoechst nuclear intensity, 48 h; Potency, µM (titrated, usually from 46.1 µM), for inactives: top-dose activity, positive = re-replication, actives largely listed as activators; 350,000 compounds, 2.9% hits; AID 624296, 2012; also: % of control where 0% means no effect; nearly all actives have a fitted effect of over 50% in size
SW480 rereplic = A quantitative high throughput screen for small molecules that induce DNA re-replication in SW480 colon adenocarcinoma cells. SW480 DNA re-replication, Hoechst DNA content imaging, 48 h. Potency, µM (titrated, usually from 46.1 µM), inactives show top-dose re-replication activation, actives largely listed as activators. 340,000 compounds, 1.8% hits. AID 624297, 2012; also: % of control where 0% means no effect; nearly all actives have a fitted effect of over 55% in size
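Compounds, transferred as 23 nL by pin tool, were incubated with cells for 48 hr; DNA content per nucleus was then quantified by Hoechst staining and fluorescence plate imaging.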
VP16 counter = VP16 counterscreen qHTS for inhibitors of ROR gamma transcriptional activity | Potency, µM (series often up to 53.6 µM), for inactives: at the top dose activity, negative = inhibition, actives largely listed as inhibitors | Drosophila S2 Gal4-VP16 UAS-luciferase, luminescence, 20 h | 310,000 compounds, 3.5% hits;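 also: Gal4-VP16 expression switched on by copper sulfate through the metallothionein promoter; % is scaled to controls: 0 for no effect and ±100 for the full control effect; nearly all actives have a fitted effect of over 50% in size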
RORgamma inh = qHTS for inhibitors of ROR gamma transcriptional activity | Nuclear receptor ROR-gamma (Mus musculus), P51450 | Potency, µM (titrated, usually from 53.6 µM), without a hit: top-dose activity change, negative = inhibition, most hits filed as inhibitors | 310,000 compounds, 5.4% hits | Drosophila S2 Gal4-RORgamma UAS-luciferase reporter, 20 h | AID 2551, 2010; also: % is scaled to controls: 0 for no effect and ±100 for the full control effect; nearly all actives have a fitted effect of over 60% in size
Target sequence (P51450 whole entry, looked up, the tested form may be a part): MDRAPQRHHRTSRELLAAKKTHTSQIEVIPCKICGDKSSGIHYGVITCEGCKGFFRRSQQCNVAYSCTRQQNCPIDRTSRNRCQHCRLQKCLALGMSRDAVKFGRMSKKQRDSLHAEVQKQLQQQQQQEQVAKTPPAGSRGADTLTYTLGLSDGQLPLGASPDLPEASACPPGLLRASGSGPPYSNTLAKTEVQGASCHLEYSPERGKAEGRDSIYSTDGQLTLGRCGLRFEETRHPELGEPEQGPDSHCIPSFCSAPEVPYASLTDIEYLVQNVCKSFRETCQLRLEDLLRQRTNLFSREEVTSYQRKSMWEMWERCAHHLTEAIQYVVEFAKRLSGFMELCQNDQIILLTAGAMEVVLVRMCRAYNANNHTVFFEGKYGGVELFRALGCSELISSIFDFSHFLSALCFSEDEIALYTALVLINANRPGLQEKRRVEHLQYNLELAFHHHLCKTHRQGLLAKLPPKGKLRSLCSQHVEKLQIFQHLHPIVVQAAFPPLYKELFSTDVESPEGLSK
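Compounds are pin-transferred onto Drosophila Schneider cells expressing a copper-inducible Gal4–ROR gamma transactivation domain fusion. After 1 hr, copper sulfate is added to 700 uM final; luciferase is read 20 hr later.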
ELG1 DNA repair = qHTS screen for small molecules that inhibit ELG1-dependent DNA repair in human embryonic kidney (HEK293T) cells expressing luciferase-tagged ELG1 | HEK293T ELG1-luciferase reporter, luminescence, 16 h; DNA damage induced by 5-fluorouridine | Potency, µM (top dose mostly 46.1 µM), for inactives: top-dose activity change, negative = inhibition, hits mostly inhibitors | 330,000 compounds, 2.3% hits | AID 504467, 2011; also: % is scaled to controls: 0 for no effect and ±100 for the full control effect; nearly all actives have a fitted effect of over 55% in size
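Luminescence from the luciferase reporter, measured 30 min after ONE-Glo reagent at room temperature, was the read-out. Beforehand, 2,000 cells per well were exposed for 16 hr at 37 °C to 5-fluorouridine together with compound or vehicle.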
Active calls of the source: *; ? = inconclusive; . = no result given; [ ] = another dose, or the depositor's remark. Calls follow the shape of the dose curve; as a rule, active = well fitted curve in the direction sought with a large enough effect; inconclusive = small, poorly fitted or top-dose-only effect, or another doubt; inactive = no such curve, though single readings can be large; an effect the other way counts as inactive or inconclusive. Potency is read from the fitted curve at half-maximal effect.

SMILES	MCF10A rereplic	SW480 rereplic	VP16 counter	RORgamma inh	ELG1 DNA repair
O=C(/C=C/c1ccco1)NC(=S)Nc1ccc(N2CCOCC2)c(Cl)c1	?	5.2µM*	-19%	1.8µM*	15%
CC(=O)Nc1cccc(-c2cc(C)c3cc4c(cc3n2)OCO4)c1	15%	-1%	?	23%	?
CCOC(=O)COc1ccc(S(=O)(=O)NCc2ccncc2)cc1	2%	4%	11µM*	?	-4%
CCCCN(C)S(=O)(=O)c1ccc(C(=O)Nc2nnc(-c3ccco3)o2)cc1	?	13µM*	0.71µM*	0.4µM*	?
Cc1cccc(/C(N)=N/OC(=O)c2ccc(Cl)cc2Cl)c1	?	-1%	20µM*	2µM*	?
C/C(=C/CCC(C)(O)C1CC[C@@]2(C)[C@@H]3CC=C4[C@@H](CC[C@H](O[C@H]5O[C@@H](CO)[C@H](O)[C@@H](O)[C@@H]5O)C4(C)C)[C@]3(C)C(=O)C[C@]12C)CO[C@@H]1O[C@H](CO)[C@@H](O)[C@H](O)[C@H]1O (stereo not given in full)	0%	-10%	.	.	10%
O=C(NNc1ncc(C(F)(F)F)cc1Cl)c1ccc(Cl)c(Cl)c1	-4%	-17%	?	11µM*	-18%
CC(=O)N1CCN(c2ncnc3ccccc23)CC1	6%	11%	-5%	-28%	?
Cc1occc1-c1nnc(SCC(=O)c2c(N)n(C3CC3)c(=O)[nH]c2=O)n1C	-6%	?	.	.	?
COc1ccc(CN2CCN(S(=O)(=O)c3ccc(F)cc3)CC2)c(OC)c1OC	?	-2%	3%	2%	?
CCCCCCCCCCCCCCCC(=O)OC(C)C	-2%	-2%	-5%	-17%[10 µM]	.
COc1cccc(-c2nc(CS(=O)(=O)CC(=O)NCCC(C)C)c(C)o2)c1	-7%	-17%	2%	?	?
C=CCn1c(Sc2ncc([N+](=O)[O-])s2)n[nH]c1=O	29%	-5%	4µM*	4.5µM*	-1%
COc1ccc(NC(=O)c2sc3nc(-c4cccnc4)ccc3c2N)cc1OC	15µM*	?	9%	-2%	-1%
S=C(Nc1ccccn1)c1ccccn1	?	?	3.2µM*	7.1µM*	?
CC(/C=C/c1ccc(N(C)C)cc1)=N\N=C1\NC(=O)CC(C(=O)Nc2ccccc2)S1 (stereo not given)	12µM*	?	3.5µM*	2.2µM*	?
COc1ccc(C(=O)/C=C/c2ccsc2)cc1CSCC(=O)O	18µM*	?	10µM*	10µM*	2%
COc1ccc(/C=C2\N=C(C)OC2=O)cc1[N+](=O)[O-]	0%	?	0%	13%	13%
COc1ccc(N2CCN(S(=O)(=O)c3cc(C)ccc3OC)CC2)cc1	5%	-10%	4%	20%	-3%
Cc1nnc(Sc2cc(NCCO)c([N+](=O)[O-])c3nonc23)s1	?	18%	?	3.2µM*	-1%
Cc1cc2ccccc2n2c(SCC(=O)Nc3ccc(S(=O)(=O)N4CCC(C)CC4)cc3)nnc12	-1%	?	3%	29%	26µM*
Cc1ccc(Cn2c(=N)c(C(=O)NCC3CCCO3)cc3c(=O)n4cccc(C)c4nc32)cc1 (stereo not given)	21µM*	8.2µM*	-4%	-14%	-2%
COc1cccc(Cn2nnc(C(=O)Nc3cc(Cl)ccc3OC)c2N)c1	?	-2%	5%	22%	?
CCc1ccc(NC(=S)N(CCN2CCOCC2)Cc2ccccc2F)cc1	2%	1%	?	14µM*	?
Cc1cc(C)c(C)c(OCC(O)CN2CCN(c3ccccn3)CC2)c1 (stereo not given)	4%	-4%	-13%	-28%	-14%
SMILES	MCF10A rereplic	SW480 rereplic	VP16 counter	RORgamma inh	ELG1 DNA repair
O=C(Nc1ccc(S(=O)(=O)N2CCCCC2c2cccnc2)cc1)c1ccccc1F (stereo not given)	13%	2%	?	?	?
O=C(CSc1nc2sc3c(c2c(=O)n1-c1ccccc1)CCCC3)NCc1ccco1	?	?	-23%	-18%	-1%
CCC(C)(C#CCN1CCCCC1)OC(C)=O (stereo not given)	2%	-124%	2%	0%	7%
O=C(/C=C/c1c[nH]c2ccccc12)c1cccc2ccccc12	21µM*	16µM*	?	5µM*	1%
Nc1cccc2c1C(=O)N(C(=O)c1ccco1)C2=O	8%	15%	2%	7%	0%
CC(=O)Nc1ccc(S(=O)(=O)NNC(=O)C(=O)NNc2ccccn2)cc1	-3%	-2%	3%	-12%	2%
Cc1ccc(NC(=O)N2CCCC2C(=O)Nc2ccc3c(c2)OCO3)cc1 (stereo not given)	1%	17%	0%	-34%	15%
O=C(COc1cccc(C(F)(F)F)c1)N1CCN(c2ccc(O)cc2)CC1	10%	-6%	2%	18%	16µM*
S=c1[nH]nc(-c2cc(-c3ccccc3)n[nH]2)n1/N=C/C(Br)=C/c1ccccc1	3.3µM*	?	?	?	?
CC(=O)Nc1ccc(S(=O)(=O)Nc2cccc3cccnc23)cc1	0%	-4%	?	10µM*	-6%
O=C1CCCCCN1Cc1nnc(SCc2nc3ccccc3s2)n1-c1ccccn1	6%	-14%	7.1µM*	2.5µM*	?
O=c1[nH]c(C2CCN(S(=O)(=O)Cc3ccccc3)CC2)nc2c1nnn2Cc1ccccc1Cl	-2%	-9%	-25%	?	26µM*
CCC[C@@H]1CCCO[C@@](C(=O)NCc2ccccn2)(C(F)(F)F)C1	13%	-7%	1%	18%	.
Oc1ccc(O)c2c1C1c3ccccc3C2c2ccccc21	.	.	20µM*	7.9µM*	?
CCOC(=O)c1c[nH]c2c([N+](=O)[O-])cc(OC)cc2c1=O	22%	16µM*	.	.	.
Cc1ccc(NC(=O)CSc2nnc(-c3cccnc3)s2)cc1	1%	-6%	-9%	-8%	14%
COc1ccc(S(=O)(=O)NCCC(=O)OCC(=O)c2ccc[nH]2)cc1[N+](=O)[O-]	0%	0%	.	.	8%
Cc1ccccc1NC(=O)Cc1nc(COC(=O)c2cc([N+](=O)[O-])ccc2NCCO)cs1	?	-7%	.	.	?
c1csc(CNc2nc3ccccc3n2CCN2CCOCC2)c1	11%	-9%	-5%	-8%	7%
NS(=O)(=O)c1ccc(NC(=S)N2CCN(c3cccc(Cl)c3)CC2)cc1	?	0%	?	?	-23%
CC(=O)Nc1ccc(Nc2cc(-c3ccccc3)nc3ncnn23)cc1	7%	-15%	2%	-15%	2%
